Source: PubChem BioAssay
LMNA splice mod: LMNA splicing modulation; Potency, µM (highest dose often 46.1 µM), inactives show at the top dose ratio change, negative = inhibition, most hits filed as inhibitors; actives 0.01% (n = 200,000); HeLa LMNA splicing GFP/RFP minigene ratio, 48 h; AID 1487; active means well fitted inhibition curve with a large enough effect in the signal ratio, with a control signal flat, not every such curve was filed as active; inconclusive means small, poorly fitted or top-dose-only effect, or effect the other way, or a change in a side signal; the % refers to the signal ratio; further: on the % scale 0 is the no-effect control and ±100 the full control effect
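S3 HeLa cells stably expressing lamin A-EGFP splicing minigene plus DsRed2, 600 cells/well, 48 h compound exposure at 37C. Laser-scanning cytometry; analysed as GFP (500-530 nm)/RFP (575-640 nm) total intensity ratio; 0.5% DMSO vehicle.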
Luc counter: counter-screen: inhibitors of Kinase-Glo firefly luciferase; Q27757; Kinase-Glo luciferase, ATP luminescence, 8 min; Potency, µM (top dose mostly 38.3 µM), for inactives: at the highest dose activity change, negative = inhibition, usual class: inhibitors; actives 0.28% (n = 200,000); AID 1379; further: on the % scale 0 is the no-effect control and ±100 the full control effect; nearly all actives have a fitted effect of over 60% in size
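Kinase-Glo luciferase light output from ATP and luciferin was measured with 10 uM ATP, within the enzyme's linear range. Buffer: 50 mM imidazole pH 7.2, 50 mM KCl, 7 mM MgCl2, 0.01% Tween 20, 0.05% BSA; luminescence read after 8 min at ambient temperature.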
HTT aggregate: inhibitors of mutant huntingtin aggregate formation in PC12 cells. PC12 HttQ103-GFP aggregates, Acumen cytometry, 40 h. Potency, µM (doses to about 46.1 µM), without a hit: at the highest dose activity change, negative = inhibition, usual class: inhibitors. actives 1.1% (n = 220,000). AID 1688; further: on the % scale 0 is the no-effect control and ±100 the full control effect; nearly all actives have a fitted effect of over 60% in size
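Steps: seed 1500 PC12 HTTQ103-GFP cells/well; add tebufenozide, 100 nM final; add compound titration; add ATPLite reagent; quantify GFP aggregates by laser scanning cytometry.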
HPGD inh: inhibitors of human 15-hydroxyprostaglandin dehydrogenase (HPGD) | P15428 | purified HPGD, NADH fluorescence kinetic, PGE2 substrate | Potency, µM, for the others: at the top dose activity change, negative = inhibition, most hits filed as inhibitors | actives 4.3% (n = 150,000); active means well fitted inhibition curve with a large enough effect, not every such curve was filed as active; inconclusive means small, poorly fitted or top-dose-only effect, or another doubt; inactive means no such curve, though single readings can be large or run the other way; further: on the % scale 0 is the no-effect control and ±100 the full control effect
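NADH formation kinetics: reaction with 30 uM PGE2 and 1 mM NAD+ (final), 20 nM enzyme, Tris-HCl pH 8 with Tween 20, after 15 min compound preincubation at room temperature. Fluorescence change, last versus first of five reads.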
HTT ATP protect: Huntington cell model cytoprotection by ATP luminescence. Potency, µM (highest dose often 56.4 µM), without a hit: cytoprotection (ATP increase), hits mostly activators. PC12 HTT-Q103 induced, cytoprotection, ATP luminescence, 40 h. actives 0.14% (n = 230,000). AID 1471; further: % of control where 0% means no effect; nearly all actives have a fitted effect of over 45% in size
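Cells were plated at 1500 per well in phenol red-free DMEM with 5% equine and 5% calf serum. Tebufenozide (100 nM final) and compounds were added, then ATPlite reagent, and luminescence was read.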
ALDH1A1 inh: ALDH1A1 (human) enzyme inhibition; actives 7.3% (n = 220,000); P00352; Potency, µM (titrated, usually from 75.3 µM), inactives show at the highest dose activity, negative = inhibition, most hits filed as inhibitors; Purified ALDH1A1, NADH fluorescence, propionaldehyde substrate; AID 1030; active means well fitted inhibition curve with a large enough effect, not every such curve was filed as active; inconclusive means small, poorly fitted or top-dose-only effect, or another doubt; inactive means no such curve, though single readings can be large or run the other way;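 further: plate controls were no enzyme wells and a reference inhibitor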
Target sequence (P00352 whole entry, looked up): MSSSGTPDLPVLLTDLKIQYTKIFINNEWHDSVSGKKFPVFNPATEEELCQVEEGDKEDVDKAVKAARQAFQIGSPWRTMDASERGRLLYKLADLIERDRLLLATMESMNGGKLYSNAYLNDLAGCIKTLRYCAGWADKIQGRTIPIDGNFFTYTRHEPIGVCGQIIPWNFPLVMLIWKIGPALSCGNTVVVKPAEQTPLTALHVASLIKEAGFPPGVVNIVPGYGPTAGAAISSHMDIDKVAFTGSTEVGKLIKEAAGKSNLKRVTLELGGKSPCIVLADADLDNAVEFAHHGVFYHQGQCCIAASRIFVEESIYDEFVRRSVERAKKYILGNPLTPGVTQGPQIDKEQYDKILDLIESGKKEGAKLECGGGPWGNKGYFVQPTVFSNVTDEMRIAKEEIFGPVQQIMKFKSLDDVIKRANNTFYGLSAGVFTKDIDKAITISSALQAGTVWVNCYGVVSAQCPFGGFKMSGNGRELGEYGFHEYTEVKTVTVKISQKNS
* = called active by the depositor; i = inactive; ? = inconclusive; · = no result given; [ ] = another dose, or the depositor's remark. Sampled rows, rich in hits. Any-hit rate of the full collection: about 9%. Unless noted, the call rests on the fitted dose curve; in most records, active means well fitted curve in the direction sought with a large enough effect; inconclusive means small, poorly fitted or top-dose-only effect, or another doubt; inactive means no such curve, though single readings can be large; an effect the other way counts as inactive or inconclusive. Potency means the concentration at half of the fitted maximal effect.

SMILES	LMNA splice mod	Luc counter	HTT aggregate	HPGD inh	HTT ATP protect	ALDH1A1 inh
Cn1nc(C(=O)Nc2ccc3c(c2)OCCO3)cc1C(=O)O	·	11µM*	·	·	·	-1%
COc1ccc(Nc2nc(N/N=C/c3ccc(N(C)C)cc3)nc(C)c2[N+](=O)[O-])cc1	-9%	-3%	-12%	-10%	20%[10 µM]	7.9µM*
COc1ccc(/C=C2\C(=O)NC(=S)N2C(=O)c2ccc(C)cc2)cc1	?	0%	?	?	16%[10 µM]	3%
O=C(Nc1ncc(S(=O)(=O)c2ccc([N+](=O)[O-])cc2)s1)c1ccc2ccccc2c1	6%	-1%	-5%	-7%	?	7%
CCn1c(C)nc2cc(S(=O)(=O)C(F)(F)C(F)C(F)(F)F)ccc21 (stereo not given)	?	-2%	7.1µM*	?	-37%	-1%
COc1ccc(N2C(=O)c3ccccc3NC2(C)C)cc1	-5%[46 µM]	0%	-10%	·	-125%	?
CCc1nn2c(N(C)CCO)cc(C)nc2c1-c1ccc(F)cc1	-10%[46 µM]	5%	-9%[9.22 µM]	·	-6%[10 µM]	6%
COc1ccc(C2=NN(CN3C(=O)C(=O)c4ccccc43)C(c3ccc(OC)cc3)C2)cc1 (stereo not given)	?	1%	-6%	-23%	·	0.11µM*
COc1cc(OC)cc(C(=O)Nc2ccccc2N2CCOCC2)c1	1%	-4%	13%	-9%	-5%	-11%
Cn1nc(-c2ccccn2)nc2c(=O)n(C)c(=O)nc1-2	?	·	?	·	-45%[10 µM]	·
CCOC(=O)c1cnc(-n2nc(C)cc2C)nc1N(CC)CC	?	3%	-19%	-4%	-24%	6%
CCOC(=O)c1c(NC(=S)NC)sc2c1CC(C)(C)SC2	?	-1%	6%	?	11%[10 µM]	25µM*
CCn1c(CNc2ccc(F)cc2)nnc1SCC(=O)Nc1ccc(OC)cc1OC	1%	·	26%	·	-20%	14µM*
Cc1ccc(C(=O)CSc2n[nH]c(-c3ccco3)n2)cc1C	1%	3%	-10%	5µM*	13%	?
CC(C)(C)c1cn(-c2ccccc2)c(=S)[nH]1	0%	5%	-9%	-19%	-10%	-5%
O=C1c2ccccc2C(Nc2ccc(S(=O)(=O)N3CCCCC3)cc2)N1c1ccccn1 (stereo not given)	7%	-1%	5%	-8%	18%[10 µM]	5µM*
COc1ccc(NC(=O)N2CCCC3(CCN(S(=O)(=O)c4ccccc4)CC3)C2)cc1	·	-2%	·	-7%	-1%	14µM*
O=C(CCC1CCCN(Cc2cccc3c2OCO3)C1)NCc1ccc(F)c(F)c1 (stereo not given)	·	-1%	-8%[9.22 µM]	·	16%[10 µM]	8%
CCOc1cc(CNCCSc2nnnn2C)cc(Br)c1OCc1ccccc1F	19%	-2%	-25%	-28%	-30%	?
N#Cc1cccc(-c2nc3cnc(Oc4cccc(Cl)c4)nc3n(C3CC3)c2=O)c1	?	·	·	·	?	25µM*
O=C(COc1ccc([N+](=O)[O-])cc1)NCc1cccnc1	8%	2%	8%	-7%	28%[10 µM]	-2%
O=C(NCCCn1ccnc1)c1sc2cccc(F)c2c1Cl	-9%	16%	-16%	-19%	-5%	28µM*
O=c1cnc2cnc(Oc3cccc(Cl)c3)nc2n1CCc1ccccc1	14%	·	·	·	-33%	?
O=C(NCCCNc1ccc(C(F)(F)F)cc1[N+](=O)[O-])c1ccc(Cl)cc1	?	·	11µM*	·	-33%	14%
O=[N+]([O-])c1ccc(N2CCCCC2)c(Cl)c1N1CCCCC1	-8%	1%	-13%	-6%	17%	?
SMILES	LMNA splice mod	Luc counter	HTT aggregate	HPGD inh	HTT ATP protect	ALDH1A1 inh
Cc1cc(NC(=O)c2c(-c3ccccc3Cl)noc2C)no1	-9%	-3%	24%	-10%	-11%	6%
COc1ccc(-c2ccc(NS(=O)(=O)c3cc(C)c(C)cc3C)cc2)nn1	-22%[46 µM]	·	·	·	·	·
COc1cc(-c2nnc(-c3ccc(S(=O)(=O)c4ccccc4)cc3)o2)cc(OC)c1OC	16%	11%	4%	i	-9%[10 µM]	i
O=[N+]([O-])c1ccc(O)c(/C=N/Nc2nn[nH]n2)c1	·	-1%	0%	·	·	-10%
O=C(/C=C/c1ccco1)OCc1nnc(-c2ccccc2)o1	15%[46 µM]	0%	-13%	·	10%	?
COC1CCCCC1NS(=O)(=O)c1ccc(Cl)cc1 (stereo not given)	7%	17%	-12%	-8%	-5%	-3%
O=C(CN1CCC(c2nc3ccccc3s2)CC1)NCc1cccs1	?	0%	9%	?	-47%	6.3µM*
CCC(=O)Nc1nc2ccc(S(C)(=O)=O)cc2s1	-5%	2%	-3%	-13%	19%[10 µM]	2%
CC(O)c1nc2ccccc2n1C1CCCCC1 (stereo not given)	-11%	3%	-10%	-8%	16%[10 µM]	0%
CCOc1ccc(NCc2cc3c(C(C)(C)C)nn(-c4ccccc4)c3[nH]c2=O)cc1	9%	-1%	-18%	-18%	-43%	?
COc1cccc(-c2nnc3n2N=C(C(C)(C)C)CS3)c1	?	-4%	2µM*	-15%	34%	11%
Cc1cc[n+](-c2[nH]c(=O)sc2/C=N/N=C(\[O-])c2ccccc2)cc1	·	·	5%[9.22 µM]	·	-20%[10 µM]	13µM*
O=C(Nc1cccc(F)c1)N1CCCC2(CCN(C(=O)c3csnn3)CC2)C1	·	-3%	·	-1%	-2%	5%
COc1ccc(CNC(=O)c2csnn2)cc1	-2%	1%	8%	-19%	-18%	25µM*
N#Cc1c(-c2ccccc2)nc2n(-c3ccccc3)nc(C(=O)Nc3ccccc3)n2c1=O	-8%	-4%	2%	-16%	-19%	-12%
